# Source: PubChem
# Pf growth 48h = P. falciparum growth inhibition at 48 hours (one generation). P. falciparum luciferase growth in erythrocytes, 48 h. Potency, µM (series often up to 28.7 µM), without a hit: top-dose activity change, negative = inhibition, most hits filed as inhibitors. hit rate 5.9% among 310,000. AID 504832; note: potency is the fitted concentration of half-maximal effect; % is set by controls: 0 for no effect and ±100 for the full control effect
#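 Luminescence readout; reporter = integrated firefly luciferase in P. falciparum. RBC culture at 2% hematocrit, 0.1% parasitemia final, 37 C/5% CO2; decreased signal taken as growth inhibition.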
# CHX counter = affects cycloheximide protein synthesis inhibition readout, counter-screen | cell reporter, cycloheximide protein synthesis inhibition counterscreen | max response, % | hit rate 12% among 300,000; in the data active = max response mostly above about 13%, no sharp cut-off; inactive = mostly below about 14%; note: read at 38.3 µM for the half of the compounds with a filed dose; 0% is about no effect
# HCMV inh = inhibitors of human cytomegalovirus. activity change, negative = inhibition, % at 57.5 µM. HFF cells, HCMV-luciferase reporter, 72 h; stronger effect = lower value. hit rate 4.5% among 410,000. AID 1259415; in the data active = activity change below about -60%; inconclusive = no clear call, values can overlap the other calls; inactive = above about -39%; note: % is set by controls: 0 for no effect and ±100 for the full control effect
#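 Screen run at 2 compound doses on HFFs infected with reporter HCMV, MOI 1 PFU/cell. Luciferase activity from cell lysates at 72 h post infection gave inhibition relative to buffer-only and Salinomycin wells.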
# HCV inhibitor = HCV inhibition; Potency, µM (top dose mostly 41.8 µM), for the others: at the top dose activity change, negative = inhibition, most hits filed as inhibitors; hit rate 3.4% among 340,000; Huh7.5.1 HCVcc-Cre infection, luciferase reporter, 44 h; note: potency is the fitted concentration of half-maximal effect; % is set by controls: 0 for no effect and ±100 for the full control effect
#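 Antiviral activity was scored by luciferase reporter output from cells infected with HCVcc-Cre (~0.5 moi) in presence of compound, 44 h infection period, cells seeded 1,000/well 4 h prior.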
# Shiga inhibitor = inhibitors of Shiga toxin in Vero cells. Vero cells, Shiga toxin protein synthesis inhibition reporter. inhibition, % at 38.7 µM. hit rate 9.2% among 290,000. AID 2315; in the data active = inhibition mostly above about 28%, no sharp cut-off; inactive = mostly below about 43%; note: 0% is about no effect
# Pf growth 96h = P. falciparum growth inhibition at 96 hour, primary screen for plastid delayed-death inhibitors. P. falciparum luciferase reporter growth, 96 h. Potency, µM (doses to about 28.7 µM), inactives show at the top dose activity change, negative = inhibition, actives largely listed as inhibitors. hit rate 6.9% among 320,000. AID 504834; note: potency is the fitted concentration of half-maximal effect; % is set by controls: 0 for no effect and ±100 for the full control effect
#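 Luminescence readout: decreased luciferase signal marks inhibited growth of reporter-expressing P. falciparum in infected red cells (2% hematocrit, 0.05% parasitemia final), exposed to compound two generations (96 h, 37 C, 5% CO2).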
# * marks the source's active call; other numbers are inactive results; ? = inconclusive; . = not tested or not shown. Most compounds without a hit are left out; they make up all but 21% or so of the library. Unless noted, calls come from the whole dose curve; as a rule, active = well fitted inhibition curve with a large enough effect; inconclusive = small, poorly fitted or top-dose-only effect, or another doubt; inactive = no such curve, though single readings can be large or run the other way.
SMILES,Pf growth 48h,CHX counter,HCMV inh,HCV inhibitor,Shiga inhibitor,Pf growth 96h
COc1ccc(NC(=O)c2ccc(NC(=O)CN3CCC(C(N)=O)CC3)cc2)cc1,.,.,-33,-18%,.,.
CC1CCN(CC2CCN(C(=O)NCc3ccc(F)cc3)CC2)CC1,.,.,11,.,.,.
CN(C(=O)CSc1ncnc2sccc12)C1CCCCC1,89%,.,-10,-3%,.,59%
Cc1ccc(N2CCN(C(=O)C3CCC(=O)N(Cc4ccc(Cl)cc4)C3)CC2)c(C)c1 (stereo not drawn),?,-1,?,11µM*,-2,-12%
COC(=O)C1=C(c2ccc(C(C)=O)cc2)C[C@@H]2CC[C@H]1N2C(=O)N1CCC(C)CC1,13µM*,.,-14,-9%,.,-9%
Cc1ccc(S(=O)(=O)N2CCCCC2c2cccnc2)c(C)c1C (stereo not drawn),?,0,0,-8%,-3,0.33µM*
COc1cccc(CNC(=O)c2cc(S(=O)(=O)N3CCCCC3)cn2C)c1,.,.,-2,.,.,.
COc1ccc(-c2cccc(NC(=O)COc3ccc(Cl)cc3)c2)nn1,-10%,8,.,-24%,1,?
O=C(NC1CCCCC1)C(C1CC1)n1c(=O)c(-c2ccccc2)nc2ccccc21 (stereo not drawn),.,.,-13,.,.,.
Cc1ccc(-c2c[n+](CC(=O)Nc3nc(-c4ccccc4)cs3)c3n2CCC3)cc1,?,-3,17,6.3µM*,23,?
CCOc1ccc(OCc2ccc(C(=O)N(CC)CC)cc2)cc1,22%,32*,-7,?,122*,-26%
CCOC(=O)Nc1sc(C)nc1-c1ccccc1,13%,-1,-7,-2%,83,?
CCOC(=O)CSc1nc2cc3c(cc2c(=O)n1CCCC(=O)NCc1ccc2c(c1)OCO2)OCO3,.,.,-32,.,.,.
CCOC(=O)N1CCN(CC(=O)Nc2ccc(Oc3ccccc3)cc2)CC1,7.4µM*,-4,-29,-17%,-15,.
CNS(=O)(=O)c1cccc(C(=O)NCC2(N3CCCCC3)CCCCC2)c1,9%,-2,-8,13%,30,40%
c1ccc2c(c1)Sc1ccccc1N2CCN1CCCC1,17µM*,.,.,.,.,15µM*
COc1ccccc1NC(=O)CN1CCN(CC(=O)Nc2ccc(S(N)(=O)=O)cc2)CC1,-11%,-3,-64*,-25%,-2,25%
O=C(c1ccc(OCCCc2cnc[nH]2)cc1)C1CC1,.,35*,.,.,80*,.
CCCc1c(C)c2ccccc2[nH]c1=O,5%,-7,66,-7%,-15,.
O=C(CN1CC(=O)Oc2ccccc21)OCC(=O)c1cccc(Br)c1,?,18*,.,12%,55,?
COc1ccc(/C=N/NC(=O)c2cccc([N+](=O)[O-])c2)cc1OC(=O)c1ccccc1,-5%,10,-35,11µM*,-14,.
CCOc1ccccc1-c1nc(-c2ccc(C)nc2OC)no1,141%,44*,34,?,92*,15%
O=C(c1ccccc1NS(=O)(=O)c1cccc2cccnc12)N1CCOCC1,3%,8,-6,4%,19,?
COc1ccc(NC(=O)c2cc3ccc4c5ccccc5[nH]c4c3cc2O)cc1,?,-3,-14,-14%,3,5.9µM*
O=C(O)C(Cc1ccccc1)N1C(=O)/C(=C/c2cccs2)SC1=S (stereo not drawn),4%,1,-20,10%,-2,10µM*
SMILES,Pf growth 48h,CHX counter,HCMV inh,HCV inhibitor,Shiga inhibitor,Pf growth 96h
COc1ccc(-c2nc(CSc3nncn4c3cc3oc(C)cc34)c(C)o2)cc1,.,.,9,.,.,.
C=CCn1c(Cc2cccs2)nnc1SCC(=O)Nc1ccc(C(=O)OCC)cc1,-47%,2,33,?,6,?
CC(=C/c1ccc(C(C)C)cc1)/C=N/NC(=O)Cn1nc(C)cc1C,-10%,18*,-23,4%,65,2%
Cc1ccc(CN2CCCn3nc(C(=O)NC(C)C)cc3C2=O)cc1,.,.,2,.,.,.
C=CCc1ccc(OCCCOc2ccc(C(=O)O)cc2)c(OC)c1,46%,16,-7,10%,45,-3%
CCOc1ccc(S(=O)(=O)N2CCN(c3ccc(C)cc3C)CC2)c2ccccc12,.,.,-4,.,.,.
O=C1CN(S(=O)(=O)c2cccc(Cl)c2Cl)CCN1,3%,.,1,0%,.,14%
